Here are results for nine molecules from PubChem BioAssay (NCI).

Test systems include SR leukemia; RPMI-8226 leukemia; OVCAR-8 ovarian; OVCAR-5 ovarian; OVCAR-4 ovarian; SK-OV-3 ovarian; IGROV1 ovarian; OVCAR-3 ovarian; NCI/ADR-RES ovarian; T-47D breast; BT-549 breast; MDA-MB-435 melanoma; MCF7 breast; HCT-116 colon; HCC-2998 colon; KM12 colon; MDA-MB-468 breast.
Holding throughout (assay): NCI-60 one-dose screen, 48 h (100 = growth as untreated, 0 = no growth, -100 = all killed)
Common to all, as to conditions: 10 µM unless noted

Compounds without any hit were thinned out: in the full panel of roughly 83,000, 20% have a hit.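 Compound tested at a single concentration for 48 hours in 96-well plates; a percent growth value below 10 was scored as active.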 Unmarked numbers belong to inactive results. The source made the active and inactive calls.

Regarding `CCOC(=O)C1=C(N)N(c2ccccc2)C2=C(C(=O)CC(C)(C)C2)C1c1ccc(Cl)cc1Cl` (stereo not drawn), the growth in the assay with SR leukemia was 10.1%; in the assay on RPMI-8226 leukemia it was 7.77% (active); in the assay with OVCAR-8 ovarian, 36.7%; in the assay on OVCAR-5 ovarian, 56.9%; with OVCAR-4 ovarian it was 25.3%; in the assay with SK-OV-3 ovarian it was 34.5%. The growth was 59.4% in the assay on IGROV1 ovarian; 33.3% in the assay with OVCAR-3 ovarian; 23.6% in the assay with NCI/ADR-RES ovarian; 20.9% with T-47D breast; 33.4% in the assay with BT-549 breast; 29.5% in the assay on MDA-MB-435 melanoma. Also, the growth was 9.22% (active) in the assay with MCF7 breast; 13.6% with HCT-116 colon; 37.5% in the assay on HCC-2998 colon; 18.7% in the assay on KM12 colon; 3.8% (active) in the assay on MDA-MB-468 breast.
With `O=c1c2ccccc2nc(-c2ccccc2)n1/N=C/c1ccc2ccccc2c1`, the growth was 11.5% in the assay on SR leukemia; 39% in the assay on RPMI-8226 leukemia; 50.6% with OVCAR-8 ovarian; 69.4% in the assay on OVCAR-5 ovarian; 85.8% with OVCAR-4 ovarian; 68.5% with SK-OV-3 ovarian. Moreover, the growth in the assay on IGROV1 ovarian was 55.6%; in the assay on OVCAR-3 ovarian, 67.4%; in the assay with NCI/ADR-RES ovarian, 53.5%; in the assay with T-47D breast it was 56.4%; in the assay on BT-549 breast it was 51.8%; in the assay on MDA-MB-435 melanoma it was 55%. Besides, the growth was 34.2% in the assay on MCF7 breast; 22.1% with HCT-116 colon; 57.5% with HCC-2998 colon; 45% with KM12 colon; 67.2% in the assay with MDA-MB-468 breast.
As to `CCCCOc1ccc(NC(=O)c2sc3nc(C)ccc3c2N)cc1`, the growth in the assay with SR leukemia was 19.1%; in the assay with RPMI-8226 leukemia it was 32.4%; in the assay with OVCAR-8 ovarian, 5.4% (active); in the assay with OVCAR-5 ovarian, 20.1%; in the assay with OVCAR-4 ovarian, 1.32% (active); in the assay on SK-OV-3 ovarian, -15.9% (active). Besides, the growth was 17.7% in the assay on IGROV1 ovarian; 15.5% in the assay on OVCAR-3 ovarian; -39.3% (active) with NCI/ADR-RES ovarian; 15% in the assay on T-47D breast; -11.6% (active) in the assay on BT-549 breast; 39.7% in the assay on MDA-MB-435 melanoma. In addition, the growth is 18.1% in the assay with MCF7 breast; -67.4% (active) in the assay on HCT-116 colon; 21.2% in the assay on HCC-2998 colon; 26.2% with KM12 colon; -48.4% (active) in the assay with MDA-MB-468 breast.
With `COc1ccc2nc(Nc3cccc(NC(=O)c4ccc(CN5CCCN(C)CC5)c(C(F)(F)F)c4)c3)ccc2c1`, the growth in the assay on SR leukemia is 4.09% (active); in the assay with RPMI-8226 leukemia it was -31.7% (active); with OVCAR-8 ovarian it was 2.26% (active); with OVCAR-5 ovarian, -84.5% (active); in the assay with OVCAR-4 ovarian, -94.4% (active); in the assay on SK-OV-3 ovarian, -62.4% (active). Moreover, the growth with IGROV1 ovarian is -56.4% (active); with OVCAR-3 ovarian it was -48.8% (active); in the assay on NCI/ADR-RES ovarian it was -43.1% (active); in the assay with T-47D breast, -44.6% (active); in the assay on BT-549 breast, -61.4% (active); with MDA-MB-435 melanoma it was -42.8% (active). In addition, the growth in the assay on MCF7 breast is -62.8% (active); in the assay on HCT-116 colon it was -47.1% (active); with HCC-2998 colon it was -62.6% (active); in the assay on KM12 colon, -47.5% (active); with MDA-MB-468 breast, -71.1% (active).
As to `NS(=O)(=O)c1ccc(-n2cc(-c3cccc(NC(=O)c4cc(C(F)(F)F)cc(C(F)(F)F)c4)c3)nn2)cc1`, the growth with SR leukemia is 47.4%; in the assay with RPMI-8226 leukemia, 90%; with OVCAR-8 ovarian it was 40.7%; in the assay with OVCAR-5 ovarian it was 70.5%; in the assay on OVCAR-4 ovarian, 85.9%; in the assay on SK-OV-3 ovarian, 68.4%. In addition, the growth in the assay on IGROV1 ovarian is 63.1%; with OVCAR-3 ovarian it was 78.5%; with NCI/ADR-RES ovarian it was 81.6%; with T-47D breast, 60.3%; with BT-549 breast, 98.7%; with MDA-MB-435 melanoma it was 87.8%. For the same molecule, the growth was 59.6% in the assay on MCF7 breast; 46.7% in the assay on HCT-116 colon; 65.3% in the assay with HCC-2998 colon; 21.9% in the assay with KM12 colon; 55.1% in the assay on MDA-MB-468 breast.
With `N#Cc1c(-c2ccc(Cl)cc2)nc2n[nH]c(-c3ccc(Cl)cc3)c2c1-c1ccc(C(F)(F)F)cc1`, the growth in the assay on SR leukemia is -21.8% (active); in the assay with RPMI-8226 leukemia it was -2.57% (active); in the assay on OVCAR-8 ovarian it was 16.2%; in the assay with OVCAR-5 ovarian it was -41.8% (active); with OVCAR-4 ovarian, 2.98% (active); with SK-OV-3 ovarian it was 3.06% (active). The growth in the assay with IGROV1 ovarian is -15% (active); in the assay on OVCAR-3 ovarian it was -13.9% (active); with NCI/ADR-RES ovarian, -24.5% (active); with T-47D breast, -2.6% (active); in the assay with BT-549 breast, -40% (active); with MDA-MB-435 melanoma, -29.7% (active). In addition, the growth with MCF7 breast was -4.6% (active); in the assay with HCT-116 colon, -63.3% (active); with HCC-2998 colon it was -38.9% (active); in the assay on KM12 colon, -11% (active); with MDA-MB-468 breast, -45% (active).
Turning to `N#Cc1c(-c2cccc(O)c2O)cc(-c2ccc3ccccc3c2)[nH]c1=O`, the growth with SR leukemia is 12.1%; with RPMI-8226 leukemia, 60.9%; with OVCAR-8 ovarian, 69.8%; in the assay with OVCAR-5 ovarian it was 79.5%; in the assay with OVCAR-4 ovarian, 69.5%; in the assay on SK-OV-3 ovarian, 77.6%. In addition, the growth was 48.8% in the assay on IGROV1 ovarian; 18.9% with OVCAR-3 ovarian; 90.6% in the assay with NCI/ADR-RES ovarian; 68.9% in the assay with T-47D breast; 52.8% in the assay with BT-549 breast; 72% in the assay with MDA-MB-435 melanoma. The growth with MCF7 breast was 59.8%; with HCT-116 colon, 34.5%; in the assay on HCC-2998 colon, 74.3%; in the assay on KM12 colon, 19.5%; with MDA-MB-468 breast it was 58.6%.
As to `COc1cc(CNC(=O)/C=C/c2ccc3c(c2)OCO3)ccc1OCc1cn(-c2cccc(C(F)(F)F)c2)nn1`, the growth with SR leukemia was 41.5%; in the assay on RPMI-8226 leukemia, 40.9%; in the assay with OVCAR-8 ovarian it was -9.92% (active); with OVCAR-5 ovarian it was 36.6%; in the assay on OVCAR-4 ovarian it was 34.9%; with SK-OV-3 ovarian, 47.4%. In addition, the growth with IGROV1 ovarian is 44.7%; with OVCAR-3 ovarian, 42.9%; with NCI/ADR-RES ovarian, 4.67% (active); in the assay with T-47D breast, 17.1%; in the assay on BT-549 breast, -10.7% (active); in the assay on MDA-MB-435 melanoma, 39.9%. For the same molecule, the growth in the assay on MCF7 breast was 12.2%; in the assay with HCT-116 colon, -25.3% (active); with HCC-2998 colon, 8.65% (active); in the assay on KM12 colon it was 48.8%; in the assay with MDA-MB-468 breast, -21.4% (active).
Consider `COc1ccc(NC(=O)c2sc3nc(C(C)C)ccc3c2N)cc1`, for which the growth was 60% in the assay on SR leukemia; 54.5% in the assay with RPMI-8226 leukemia; 89.1% in the assay on OVCAR-8 ovarian; 83.2% with OVCAR-5 ovarian; 56.7% with OVCAR-4 ovarian; 97.9% in the assay with SK-OV-3 ovarian. The growth with IGROV1 ovarian is 100%; in the assay with OVCAR-3 ovarian, 93.9%; in the assay on NCI/ADR-RES ovarian it was 59.6%; with T-47D breast it was 42%; in the assay with BT-549 breast, 88.5%; in the assay on MDA-MB-435 melanoma, 87.5%. Also, the growth in the assay with MCF7 breast was 79.5%; in the assay with HCT-116 colon it was 94.7%; with HCC-2998 colon, 100%; in the assay with KM12 colon, 78.2%; with MDA-MB-468 breast it was 55.8%.
